Reference: PubChem BioAssay AID602242 (Southern Research Specialized Biocontainment Screening …, 2012)
Potency and affinity values are given separately. The source made the active and inactive calls. Where a call stands in place of a potency, no number is given. The rule behind the calls is not given here.

Test: cell-based, strain KU V3526, counter-screen (AID 602242)

| Compound | outcome |
| --- | --- |
| O=c1c2cc([N+](=O)[O-])ccc2nc(CN2CCN(c3ccccc3)CC2)n1-c1ccccc1F | inactive |
| O=C(Oc1ccc2ccccc2c1Br)N1CCCCCC1 | inactive |
